Experimental findings from the supplement of paper PMC7858590 are described below.

Several values for one entry are separate records, joined by “and”; a condition that tells them apart may be missing. Equal values may be shown once.

The test system of the first experiment is human monocyte-derived macrophages (polarized). In words: cell shape (eccentricity) Z-score vs DMSO control; higher = more elongated, M2-like morphology. The settings on record: 5 µM; 24 h; macrophage state: M1-polarized (IFNg + TNFa), cytokines present during treatment. The method, then:
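Primary-screen hits were rescreened on polarized hMDMs with the differentiating cytokines (IL-4 + IL-13 or IFNg + TNFa) kept in the medium during treatment with compound at 5 uM for 24 h. The eccentricity Z-score vs DMSO wells is averaged over experiments.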
Turning to `Nc1nc(N)c2nc(-c3cccc(O)c3)c(-c3cccc(O)c3)nc2n1`, the “cell shape (Z-score)” value was determined as 2.64.
Still for that read-out and setting: then `Nc1nc(Nc2ccccc2)nc2c1ncn2C1OC(CO)C(O)C1O` (stereo not given), with 2.02; and `O=c1cc(-c2ccccc2F)[nH]c2cc3c(cc12)OCO3`, with 0.5; and `CC(N)C(=O)OC(C)(C)Cc1ccc(Cl)cc1` (stereo not given), with -2.3.
Same read-out and setting: next, `CNC(=O)c1ccccc1Sc1ccc2c(/C=C/c3ccccn3)n[nH]c2c1`: 8.44 and 13.2.
The same measure, in the same setting: next, `c1ccc2c(Oc3nc(Nc4ccc(N5CCOCC5)cc4)c4ncn(C5CCCCC5)c4n3)cccc2c1`: 9.34; `C[C@@H]1O[C@@H](Oc2cc(O)c3c(=O)c(O[C@@H]4O[C@@H](C)[C@H](O[C@@H]5O[C@@H](C)[C@H](O)[C@@H](O)[C@H]5O)[C@@H](O)[C@H]4O)c(-c4ccc(O)cc4)oc3c2)[C@H](O)[C@H](O)[C@H]1O`: 5.9.
For `C=CC(=O)N1CCC[C@@H](n2nc(-c3ccc(Oc4ccccc4)cc3)c3c(N)ncnc32)C1`, the “cell shape (Z-score)” value is 6.69.
The same measure, in the same setting: then `c1ccc(-c2nnc(N3CCOCC3)nc2-c2ccccc2)cc1`, with -1.34; and `Cc1c(C(=O)Nc2ccc(N3C[C@@H](C)O[C@@H](C)C3)nc2)cccc1-c1ccc(OC(F)(F)F)cc1`, with 8.76.
The same measure, in the same setting: then `COc1ccc(-c2cc(=O)c3c(O)cc(O)cc3o2)cc1O`, with 3.77; and `O=C(CCc1ccc(O)cc1)c1c(O)cc(O)cc1O`, with -3.42; and `N#CCNC(=O)c1ccc(-c2ccnc(Nc3ccc(N4CCOCC4)cc3)n2)cc1`, with 22.9.
As to `Clc1ccc(C(Cn2ccnc2)OCc2ccsc2Cl)c(Cl)c1` (stereo not given), the “cell shape (Z-score)” value is -4.98.
On the same count and under the same terms, then `COc1c(OC)c(O)c2c(=O)c(O)c(-c3ccccc3)oc2c1OC`, with 5.45.
With `C(=N\NC1=NCCN1)/c1c2ccccc2c(/C=N/NC2=NCCN2)c2ccccc12`, the “cell shape (Z-score)” value was determined as 33.2.
On the same count and under the same terms, next, `CCCCCCN(CCCCCC)C(=O)Cc1c(-c2ccc(F)cc2)[nH]c2ccccc12`: -4.11; `C=C1CC[C@@H]2[C@](C)(CO[C@@H]3O[C@H](CO)[C@@H](O)[C@H](O)[C@H]3O)CCC[C@@]2(C)[C@@H]1CCC1=CCOC1=O`: -4.62.
`CC(C)C[C@H](NC(=O)CNC(=O)c1cc(Cl)ccc1Cl)B(O)O`: the “cell shape (Z-score)” value was 0.365.
For the compound `CC1(C)C(=O)C=CC2(C)C1C=CC1(C)C2CCC2(C)C(c3ccoc3)OC(=O)C3OC312` (stereo not given), the “cell shape (Z-score)” value is -1.04.
On the same count and under the same terms, next, `CC(C(=O)Nc1cccc(/N=C/c2c(O)ccc3ccccc23)c1)c1ccccc1` (stereo not given): 3.72; `O=C(O[C@@H]1Cc2c(O)cc(O)cc2O[C@@H]1c1cc(O)c(O)c(O)c1)c1cc(O)c(O)c(O)c1`: -2.7; `COc1ccc2oc(-c3ccccc3OC)cc(=O)c2c1`: 0.285.
On to `Cc1nn(C)c2nc(NNC(=O)Nc3cc(Cl)nc(Cl)c3)cc(C(C)C)c12`, for which the “cell shape (Z-score)” value was found to be 7.42.
Still for that read-out and setting: next, `O=C1c2ccccc2-c2n[nH]c3cccc1c23`: 9.54.

Still in this experiment, the particulars now being: 5 µM; 24 h; macrophage state: M2-polarized (IL-4 + IL-13), cytokines present during treatment.
For `OCCN(CCO)c1nc(N2CCCCC2)c2nc(N(CCO)CCO)nc(N3CCCCC3)c2n1`, the “cell shape (Z-score)” value stood at 0.465.
Still for that read-out and setting: next, `Cc1cc2nc3c(=O)[nH]c(=O)nc-3n(C)c2cc1C=O`: 6.26; `CC(C)CC1NC(=O)C(C)NC1=O` (stereo not given): -2.08; `C#CC1(OCC(O)CN2CCN(c3cccc(C(F)(F)F)c3)CC2)CCCCC1` (stereo not given): 3.74.
Still for that read-out and setting: then `O=C(Nc1nc2ccc(NC(=O)C34CC5CC(CC(C5)C3)C4)cc2s1)c1ccccc1`, with -6.86; and `CCCCC[C@H](O)/C=C/[C@H]1[C@H](O)CC(=O)[C@@H]1CCCCCCC(=O)O`, with -28.2.
The same measure, in the same setting: then `COC(=O)Nc1nc2cc(Sc3ccccc3)ccc2[nH]1`, with -6.87; and `CCCC[C@@H](O)c1cc(OC)cc(=O)o1`, with -3.33.
In the case of `CC(=O)OCC(=O)[C@@]1(O)[C@H](OC(C)=O)C[C@H]2[C@@H]3CCC4=CC(=O)C=C[C@]4(C)[C@@]3(F)[C@@H](O)C[C@@]21C`, the “cell shape (Z-score)” value was -9.46.
On the same count and under the same terms, next, `NC(N)=Nc1nc(CSCC/C(N)=N/S(N)(=O)=O)cs1`: 0.285; `COc1cc(O)c2c(=O)c(OC)c(-c3ccc(OC)c(OC)c3)oc2c1`: -8.25; `O=C(O)CC[C@H]1CC[C@@](c2cc(F)ccc2F)(S(=O)(=O)c2ccc(Cl)cc2)CC1`: 4.15.
On the same count and under the same terms, next, `O=C(O)Cc1nn(Cc2ccc(Br)cc2F)c(=O)c2ccccc12`: -1.61.
On to `CC(=O)OCCNC(=O)c1cccnc1`, for which the “cell shape (Z-score)” value was determined as 2.01.
Same read-out and setting: then `CC[C@@]1(O)C(=O)OCc2c1cc1n(c2=O)Cc2cc3c([N+](=O)[O-])cccc3nc2-1`, with -14.4.
